The text below walks through data of PubChem BioAssay AID1347165 (National Center for Advancing Translational Sciences (NCATS), 2019).

Among all 220,000 compounds or so, about 5,700 (2.6%) were called active. Not shown: some 18% with an inconclusive outcome. Calls follow the shape of the dose curve; as a rule, active = well fitted inhibition curve with a large enough effect; inconclusive = small, poorly fitted or top-dose-only effect; inactive = no such curve, though single readings can be large or run the other way. The entries come from a sample that favours actives as a whole. Entries that show only a call come without a potency.
Potency is read from the fitted curve at half-maximal effect.

Chain of Lysine-specific demethylase 5B (Homo sapiens) (Q9UGL1 whole entry, looked up): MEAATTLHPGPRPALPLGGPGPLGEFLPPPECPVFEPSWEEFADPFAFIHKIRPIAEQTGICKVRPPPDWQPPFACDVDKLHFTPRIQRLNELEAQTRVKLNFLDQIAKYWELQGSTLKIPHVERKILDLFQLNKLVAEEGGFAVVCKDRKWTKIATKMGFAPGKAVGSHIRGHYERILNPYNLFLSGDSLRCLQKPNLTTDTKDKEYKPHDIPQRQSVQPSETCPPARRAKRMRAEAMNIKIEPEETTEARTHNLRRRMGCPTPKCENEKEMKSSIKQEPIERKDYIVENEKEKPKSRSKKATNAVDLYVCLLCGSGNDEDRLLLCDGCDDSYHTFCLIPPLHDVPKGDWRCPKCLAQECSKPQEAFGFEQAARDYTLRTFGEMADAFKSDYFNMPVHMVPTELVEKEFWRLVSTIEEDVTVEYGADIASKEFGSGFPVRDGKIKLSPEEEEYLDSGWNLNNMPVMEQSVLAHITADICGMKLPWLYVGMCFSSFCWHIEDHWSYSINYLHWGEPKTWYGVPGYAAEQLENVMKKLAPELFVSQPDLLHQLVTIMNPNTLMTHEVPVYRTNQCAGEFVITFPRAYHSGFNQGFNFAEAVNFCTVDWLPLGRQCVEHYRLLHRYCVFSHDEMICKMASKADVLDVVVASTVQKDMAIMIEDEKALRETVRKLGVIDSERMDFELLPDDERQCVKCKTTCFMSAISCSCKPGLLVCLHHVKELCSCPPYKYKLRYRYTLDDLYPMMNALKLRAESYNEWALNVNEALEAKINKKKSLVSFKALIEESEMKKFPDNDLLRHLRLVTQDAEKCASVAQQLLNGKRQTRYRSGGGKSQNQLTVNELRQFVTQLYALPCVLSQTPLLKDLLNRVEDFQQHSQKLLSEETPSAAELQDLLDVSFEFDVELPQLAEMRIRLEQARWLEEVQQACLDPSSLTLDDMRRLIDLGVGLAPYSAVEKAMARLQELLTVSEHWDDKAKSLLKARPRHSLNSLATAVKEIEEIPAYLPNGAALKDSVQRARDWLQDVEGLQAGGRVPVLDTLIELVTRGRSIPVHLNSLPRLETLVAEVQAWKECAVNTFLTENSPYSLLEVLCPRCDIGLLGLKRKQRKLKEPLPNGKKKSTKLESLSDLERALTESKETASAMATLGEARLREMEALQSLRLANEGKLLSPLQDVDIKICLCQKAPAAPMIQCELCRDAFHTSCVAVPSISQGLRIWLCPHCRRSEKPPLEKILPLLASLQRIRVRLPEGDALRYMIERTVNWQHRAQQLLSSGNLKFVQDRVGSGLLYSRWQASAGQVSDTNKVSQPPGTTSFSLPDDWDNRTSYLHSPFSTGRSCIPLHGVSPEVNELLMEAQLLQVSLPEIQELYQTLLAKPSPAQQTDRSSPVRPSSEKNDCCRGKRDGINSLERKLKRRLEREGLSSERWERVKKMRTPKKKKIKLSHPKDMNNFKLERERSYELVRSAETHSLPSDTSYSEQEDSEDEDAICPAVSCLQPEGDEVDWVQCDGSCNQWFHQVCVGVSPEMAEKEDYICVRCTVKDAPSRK

For the assay, the target named is Lysine-specific demethylase 5B (Homo sapiens) (UniProt Q9UGL1). Kind of assay: Primary screen for KDM5B Histone Demethylases FDH-coupled qHTS. Also: nearly all actives have a fitted effect of over 70% in size. The note with it: FDH-coupled NADH fluorescence (FDH is formaldehyde dehydrogenase); series mostly up to 57.7 µM. The source says:
Assay Submitter (PI): Qin Yan, Ph.D. (Yale University) and Xiaodong Cheng, Ph.D. (MD Anderson) This project was funded as part of the NCI NEXT Program and Chemical Biology Consortium (CBC) The histone demethylases, KDM5A and KDM5B catalyze the demethylation of lysine 4 on histone H3 (H3K4me3/2). They are overexpressed in a variety of cancers and have been implicated in cancer cell growth, metastasis, drug resistance, and tumor growth. KDM5A is amplified and overexpressed in breast and gastric cancer; and is translocated in leukemia. While KDM5B is highly expressed in human mammary tumors and breast cancer cell lines, but not in normal adult breast tissue. Moreover, knockdown of KDM5B leads to upregulation of tumor suppressor genes, including BRCA1. The goal of this project is to employ qHTS to identify selective small molecule inhibitors of KDM5A/B demethylase activity to better understand the role of KDM5 in cancer and to develop novel therapies. We employed an FDH-coupled assay previously reported by Sakurai et al. to monitor in vitro KDM5 demethylase activity. Compounds showing dose response inhibition are re-acquired, validated, and tested for non-specific interference with the formaldehyde dehydrogenase (FDH) counterscreen. True inhibitors are validated using an AlphaLisa secondary screen, which employs an H3K4(me2-1)-specific antibody to monitor demethylation of a biotin-tagged H3K4(me3) peptide substrate. Inhibitors are profiled against KDM4A and KDM6A AlphaLisa counterscreens to determine level of demethylase specificity; and against the TruHits counterscreen to eliminate non-specific inhibitory activity on the AlphaLISA detection method. Selective inhibitors identified from the primary and secondary screening are tested in cells using immunofluorescence to monitor global H3K4 tri-methylation as a measure of KDM5A/B inhibition. Early Translation Branch (ETB) National Center for Advancing Translational Sciences (NCATS), Rockville, MD National Institute of Health (NIH), Bethesda, Maryland [1] Sakurai, M et al. A miniaturized screen for inhibitors of Jumonji histone demethylases. Mol Biosyst. 2010 Feb;6(2):357-64. doi: 10.1039/b912993f. Epub 2009 Oct 8.
Materials: 1536-well Black, solid bottom, medium binding assay plate is purchased from Greiner Bio-one. The enzymes (KDM5B) and substrate (H3K4me3/2) are provided by the principal investigators. The buffer for this assay is composed of 50mM HEPES at pH 7.5 with 0.01% Tween-20. FDH coupled Demethylase qHTS protocol: Three microliter enzyme mix (buffer + 200nM KDM5BDeltaAP final concentration) is dispensed into the assay plate using the BioRAPTR Flying Reagent Dispenser (FRD; […]). Compound (at various final concentration) and control solution is pin transferred to the assay plate using the Kalypsys 1536-pin tool apparatus. The assay plate is incubated for 10 min at room temperature followed by addition of 1uL substrate mix (buffer + 100uM ascorbic acid, 50uM ferrous ammonium sulfate, 12.5uM H3K4Me3, 25uM a-ketoglutarate, 0.25 mM NAD+, 0.25 U/mL formaldehyde dehydrogenase using the FRD yielding a total reaction volume of 4 uL. Initial fluorescence (Read1) is detected using the PerkinElmer ViewLux plate reader equipped with 340 nm excitation and 450 nm emission filters. The final fluorescence (Read2) signal is obtained after 30 min of room temperature incubation. Delta RFU is calculated (Read2 - Read1) and is used to generated dose response curves.
Background: qHTS replaces the single test concentration by a dilution series.
As to `Cc1ccc(N2CCN(C(=O)CCc3c(C)nc4c(c3C)c(=O)n(C)c(=O)n4C)CC2)c(C)c1`, the Potency entry is “inactive”.
For `Cc1c(-c2ccc(Cl)cc2)nc2ccccc2c1C(=O)NC1CCCCCCC1` the value was “inactive”.
Consider `CCNC(=O)NC(=O)CN1CCCC(c2nc3ccccc3o2)C1` (stereo unspecified), for which the Potency result was “inactive”.
In the case of `Cn1c(Oc2cccc(Cl)c2)nc2c1c(=O)n(Cc1ccc(F)cc1)c(=O)n2C` it was “inactive”; in that of `COc1nc2nc(CC3CC3)n(C)c2cc1-c1ccc(CO)cc1`, 35.5 µM (active); in that of `COc1ccc2c(c1)OCC(C(=O)N1CCCN(c3ncccn3)CC1)C2` (stereo unspecified), 25.1 µM (active).
In the case of `Oc1c(-c2ccccc2)nc2sc3c(c2c1-c1ccccc1)CCCC3` it was “inactive”; in that of `O=C(/C=C/c1ccc(-c2cc(Cl)ccc2Cl)o1)c1ccc(F)cc1`, “inactive”.
Regarding `S=C(NCCc1ccc(Cl)cc1)Nc1ccc(Oc2ccccc2)cc1`, the Potency result is “inactive”.
Regarding `O=C(CSc1ncc(-c2ccc(Cl)cc2)o1)Nc1ccc(F)cc1`, the Potency result was “inactive”.
For `COc1ccc(-c2ccc3ncc(Nc4ccc(C(F)(F)F)cc4)n3n2)cn1` the value was “inactive”.
In the case of `Cc1ccc(-n2c(SC(C)C(=O)c3ccc(F)c(F)c3)nnc2N2CCOCC2)cc1` (stereo unspecified) it was “inactive”; in that of `CC(C)NC(NC(=O)c1ccc(C(C)(C)C)cc1)C(Cl)(Cl)Cl` (stereo unspecified), “inactive”; in that of `CN(C)C(=O)NC1CCN(c2nc3ncccc3o2)CC1`, 31.6 µM (active).
In the case of `Cc1ccc2nc(COc3ccc(NC(=O)COc4ccccc4F)cc3)cc(=O)n2c1` it was “inactive”.
`COc1ccccc1-c1cc(C(=O)NCc2cnn(C)c2)c2c(c1)N(C)CCO2`: the Potency was 28.2 µM (active).
For `CC(=O)c1ccc(NC(=O)COC(=O)C2CCN(c3ccc(C(F)(F)F)cn3)CC2)cc1` the value was “inactive”.
In the case of `O=C(NCc1ccc(Cl)nc1)c1cn2c(n1)CN(C(=O)c1cccnc1)CC2` it was “inactive”; in that of `Cc1cc(C)c(C(=O)Nc2ccccc2)c(SCC(=O)NC2CCCCC2)n1`, “inactive”; in that of `CN(C)CCN(Cc1ccc(Cl)cc1)C(=O)c1ccncc1`, “inactive”.
In the case of `O=C(CCc1ncc(-c2ccc(F)cc2F)o1)Nc1ccccc1` it was “inactive”; in that of `CC(=O)N1CCC(Cc2ccc(C(=O)NC3CC3)cc2)CC1`, “inactive”; in that of `CN(C)C(=O)c1n[nH]c2c1CN(C(=O)c1cccc(C(F)(F)F)c1)CC2`, “inactive”.
With `CCCn1c(NC(=O)CCOc2ccccc2)nc2ccccc21`, the Potency entry is “inactive”.
On to `COc1ccc(CN2CC(Oc3ccc(OC)cc3)C2)cc1`, for which the Potency result was “inactive”.
In the case of `CN(Cc1cccs1)C(=O)Cc1c[nH]c2ccccc12` it was “inactive”; in that of `O=C(O)C(c1c[nH]c2ccc(Cl)cc12)N1CCCN(c2ccc(C(F)(F)F)cn2)CC1` (stereo unspecified), “inactive”.
For `O=C(NC1CCN(Cc2ccc(F)c(F)c2)CC1)c1ccc2nccn2c1` the value was 28.2 µM (active); for `Cc1cn2nc(C(=O)Nc3cccc(F)c3)cc2c(N(C)Cc2ccccc2)n1`, “inactive”.
For `Cc1cn2nc(C(=O)NCc3ccc(F)cc3)cc2c(N2CCCC2)n1` the value was 25.1 µM (active).
`COc1ccc(-c2cc(N3CCCN(C(=O)c4ccc(OC)cc4C)CC3)n[nH]2)cc1`: the Potency result was “inactive”.
For `N#Cc1ccc(OCC(O)CNCCC2=CCCCC2)cc1` (stereo unspecified) the value was “inactive”; for `O=C(CSc1nnc(-c2ccccc2)c2ccccc12)c1ccc2c(c1)OCCCO2`, “inactive”.
For `O=C(NC1CCCCC1)c1ccc2c(c1)N(Cc1ccc(Cl)cc1)C(=O)c1ccccc1S2=O` (stereo unspecified) the value was “inactive”; for `Cc1cc(C)cc(NC(=O)N(C)Cc2ccccc2)c1`, “inactive”.
For `Cc1cc(NC(=O)Nc2c(C3=CCCCC3)c(C)nn2C)ccc1Br` the value was “inactive”.
As to `COCCn1ccc2cc(C(=O)Nc3ccc4c(c3)C(=O)N3CCC[C@H]3C(=O)N4)ccc21`, the Potency entry is “inactive”.
In the case of `O=C(c1ccc(-c2ccc(N3CCCCC3)nc2)cc1)N1CCOCC1` it was 28.2 µM (active).
In the case of `COc1ccc2nc(NC(=O)Nc3ccc(C)cc3)sc2c1` it was “inactive”.
For `CCCNC(=S)NNC(=O)CCC` the value was “inactive”; for `Cc1noc(-c2cccc(OC3CN(C(=O)NCCc4ccccc4)C3)c2)n1`, “inactive”; for `O=C(OCc1cccc(Cl)c1)c1ccc(N2CCOCC2)nc1`, “inactive”.
For the compound `Cc1cc(Nc2cccc(Cl)c2)n2nc(Cc3ccccc3)nc2n1`, the Potency entry was “inactive”.
In the case of `CCOc1ccccc1NC(=O)Cc1c(C)[nH]n(-c2nc(-c3ccccc3)cs2)c1=O` it was “inactive”; in that of `COc1ccc(C(=O)C(C)OC(=O)c2nn(C)c(=O)c3ccccc23)cc1` (stereo unspecified), “inactive”; in that of `CN=c1scc(-c2cccs2)n1/N=C/c1cccs1`, “inactive”.
In the case of `CC(C)c1ccc(/C=C(/C#N)c2nc3ccccc3[nH]2)cc1` it was “inactive”; in that of `COC(=O)c1cccc(NC(=O)N2CCC3(CCC(=O)N(Cc4ccccc4)CC3)CC2)c1`, “inactive”; in that of `Clc1ccccc1C1(c2ccnc(NCCn3cccn3)n2)CCNCC1`, 28.2 µM (active).
In the case of `CC(=O)Nc1ccc(C2(C(=O)NCCCN3CCOCC3)CCCCC2)cc1` it was “inactive”; in that of `CN(CC(=O)NCCN1CCOCC1)S(=O)(=O)c1ccc(F)cc1`, “inactive”.
